# Active and inactive are the calls of the source. No rule for the calls is given here.
# Assay: liver-stage malaria parasite load reduction – cell-based, known kinase inhibitor set, luminescence, hepatoma host viability (AID 624392);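 also: infected cells incubated roughly two days before readout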
# Details: Plasmodium liver stage in hepatoma cells, luciferase luminescence, concentration not given here; liver cell % of control: measured here: host liver cell viability; parasite % of control: stronger effect = lower value
Structure (SMILES),liver cell % of control,parasite % of control
CCN1CCN(Cc2ccc(NC(=O)c3ccc(C)c(NC(=O)c4ccc5n[nH]nc5c4)c3)cc2C(F)(F)F)CC1,104%,112% (inactive)
CCN1CCN(Cc2ccc(NC(=O)c3ccc(C)c(NC(=O)C4=NN(c5ccccc5)C(=O)C4)c3)cc2C(F)(F)F)CC1,101%,72.3% (inactive)
CCN1CCN(Cc2ccc(NC(=O)c3cc(NC(=O)c4ccc5n[nH]nc5c4)cc(OC)c3)cc2C(F)(F)F)CC1,101%,138% (inactive)
COc1cc(NC(=O)c2ccc(N)nc2)cc(C(=O)Nc2cccc(C(F)(F)F)c2)c1,97.9%,85% (inactive)
CCN1CCN(Cc2ccc(NC(=O)c3cc(NC(=O)C(=O)c4c[nH]c5ccccc45)cc(OC)c3)cc2C(F)(F)F)CC1,92.9%,85.7% (inactive)
COc1cc(NC(=O)c2cnc(N)o2)cc(C(=O)Nc2cccc(C(F)(F)F)c2)c1,87.7%,106% (inactive)
C=CC(=O)Nc1ccc(CN2C(=O)N(c3c(Cl)c(OC)cc(OC)c3Cl)Cc3cnc(NCCCCN(CC)CC)nc32)cc1,96.7%,227% (inactive)
Nc1cccc(-c2c[nH]c3ncc(-c4cccnc4)cc23)c1,94.3%,42.1% (inactive)
CCN1CCN(Cc2ccc(NC(=O)c3ccc(C)c(NC(=O)c4cccc(-c5cn[nH]c(=O)c5)c4)c3)cc2C(F)(F)F)CC1,103%,55.8% (inactive)
O=C(Nc1ccc(-c2csc(Nc3ccc(Cl)cc3)n2)cc1)c1cccc(C(F)(F)F)c1,104%,88% (inactive)
Nc1ccccc1CNc1nc(NCCO)nc2c1ncn2CCN1CCOCC1,100%,125% (inactive)
